The values that follow come from the supplement of paper PMC6555819.

The subject of this assay is VDR:RXRa (NR concentration 270 nM, RXRa partner concentration 90 nM). Briefly: PBM binding z-score (relative to random genomic background probes); higher = stronger binding; sequences stand for … in GC…GCGATTGACAGCGTAGAATGAAGG
As for the experimental part:
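Protein-binding microarray (Agilent 4x180K custom design, double-stranded 60-nt probes: 5' GC cap, 34-nt variable region, 24-nt constant primer region; full probe sequence given). Purified or IVT nuclear receptor:RXRα heterodimers (3:1 NR:RXRα, mostly 270:90 nM) or homodimers were incubated for 1 h in PBS with 2% milk and no ligand, then detected with Alexa488 antibodies. Fluorescence from o1-orientation probes (~5 replicates averaged) was converted to z-scores against 500 random hg19 background probes. Variable regions are seed direct-repeat (DR0–DR5) sites, all their single-nucleotide variants and half-site ablations.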
In turn, ATACCAAGGTGATCGTGAGGCCGTTGATACTAAC registered a PBM binding z-score of 0.401.

Sequence CGTACTAGGTCATTGACAGGACAGTGAATAGTAA registered a PBM binding z-score of 2.09.

The sequence CCTGCTGGGCCACGAAAGGTCATTGATTCAGTGA had a PBM binding z-score of 4.08.

The sequence GGAACGAGGGCATTCGAGTTGATAGTATGGCGAT displayed a PBM binding z-score of 4.13.

In the case of TATACAGGGTCAAAGACCAGAGTACGAATGTCGA, the PBM binding z-score was found to be 4.43.

As for TCGAGTAGGTTAGTCGGGTCATTCAGCCAACATA, the PBM binding z-score came out at 4.88.

In turn, GCGACTGGGGCATCAGCAGGGTACCATAACTTAA displayed a PBM binding z-score of -0.459.

With AGGACGAGGGCAATGAGTTGATAGCACGGGTGGC, the PBM binding z-score amounted to 5.11.

The sequence TAGCCTCGGTCATGCGGGCCAGTATAGTGTCGGC registered a PBM binding z-score of -0.284.

For AGAACGAGGTTATTAAGATCAGGGAATTGCGGTC, the PBM binding z-score was determined as 2.38.

CCTGCTAGGTCATGGTCATCTAATCTACAGTATG displayed a PBM binding z-score of 1.89.

In turn, ATCGCAAGGTCGAGGTGAGTATAGAGAAAGGGAA yielded a PBM binding z-score of 1.43.

ATATGTAGGTTACATCCGGGTCATTGAGGCTATG: the PBM binding z-score was 5.02.

Sequence TCATATAGGTAAATGCTAGCTGAAAGTCCGATCT displayed a PBM binding z-score of 0.702.

CCGACTGGGGCAAGGGTTACCATACTCAGTACGA: the PBM binding z-score is -0.292.

CCTACTGGGCCATAGGTCATTGATTCCAATGCTC had a PBM binding z-score of 2.17.

In turn, CGTCGAAGGTCATAGGAGGTCAGTGAAGACAGAT yielded a PBM binding z-score of 6.76.

Turning to TCTAGCAGGCCAGAGGGTCTCTCAAGAGGTACGG, the PBM binding z-score is -0.687.

Regarding CCTGCTAGGTCATGTTCAGCTAATCTACAGTATG, the PBM binding z-score was 1.48.

With ACTAGCAGGCCAAGTTTGGGTTACTCAAACAAAG, the PBM binding z-score was -0.254.

Consider ACTATTAGTTGAGACGAGGGCAACCAATAGGTTG, for which the PBM binding z-score amounted to 0.987.

CATCAAAGTTCAAGGTAACGTAACAGAAAGCAGC yielded a PBM binding z-score of 4.01.

CGAGCTAGGTCAGAACAGGACAGTGAAGGATGAT: the PBM binding z-score is 0.446.

The sequence CGAACTAGGTCAGAAAAGGACAGTGAAGGATGAT came in with a PBM binding z-score of 0.459.

TCAGACAGGTGAAAGTAACTCAGGTACGCAGTCG yielded a PBM binding z-score of 0.591.

As to CTTTACGGGTCACGAGGTTATAGCACGACGAGCG, the PBM binding z-score came out at 5.31.

For TCTGCTACGTCAACGATGGTCAGCTAATCTGCTA, the PBM binding z-score was -0.548.

For TCGAGTAGGTTCGTCGGGGCATTCAGCCAACATA, the PBM binding z-score was found to be 1.79.

In the case of TCCTGTAGATCAATAGAGGTTAAGAAAGTGCGCT, the PBM binding z-score is 1.67.

Sequence ATATGTAGGTTAACGGGTCATTCAGTTTGCGCAT yielded a PBM binding z-score of 5.16.

For the sequence CCTCCAAGGTCAAAGGTCAGTGAAGAGATGACGG, the PBM binding z-score came to 6.52.

As to TAGCCTAGGTCATGGGCAAGTATACCACGCGAAC, the PBM binding z-score amounted to 2.13.

ATCTCTAGGCAACCAAGTTCAGTGAATGCCGAAC had a PBM binding z-score of 2.1.

Turning to GCGATTAGTTGAAAGGGCAACCGAATGATTCTCG, the PBM binding z-score stood at 0.316.

On to GCTAGTTGGTCAGTAAAAGGTCACCCACCGGTCG, for which the PBM binding z-score was 3.44.

For ATATGTACGTTATCGGGTCATTCAGTTTGCGCAT, the PBM binding z-score came out at 5.03.

As to GCTGCTAGGACAACTGATGGTCAGCTAAAGCTCG, the PBM binding z-score is -0.904.

In the case of CCAGACAGGTGAGGAGGTAACTCAGCCTCGATTA, the PBM binding z-score was 0.00298.

Consider CCTACTGGGCCATCAGGTCGTTGATATCAACGTT, for which the PBM binding z-score turned out to be 0.18.

In turn, TTACCAAGGTGACGGTCGTTGATCCCTCTGTAGA returned a PBM binding z-score of 0.0426.
